Results from PubChem BioAssay AID1159580 (chemical genetic matrix, 2015).
Out of some 5,500 compounds screened, about 2,000 (36%) were called active. Roughly 18% stayed inconclusive and do not appear here. Cut-off read from the data, not from the text of the source: active = normalized growth mostly below about 0.91 (no sharp cut-off); inconclusive = no clear call, values can overlap the other calls; inactive = mostly above about 0.92. This is one part of the list.

Experiment: chemical genetic growth profiling, strain panel (AID 1159580);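 note: tested at 20 µM; growth read once vehicle control cultures reached saturation at 30 °C; 1 = growth at the plate median or of vehicle wells; lower values mean less growth of the strain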
Conditions: growth OD
[1] = S. cerevisiae deletion strains, locus YAL013W, strain DEP1, hits give low values
[2] = S. cerevisiae deletion strains, locus YBR229C, strain ROT2, hits give low values
[3] = S. cerevisiae deletion strains, locus YDL101C, strain DUN1, hits give low values
[4] = S. cerevisiae deletion strains, locus YDR150W, strain NUM1, hits give low values
[5] = S. cerevisiae deletion strains, locus YEL061C, strain CIN8, hits give low values
[6] = S. cerevisiae deletion strains, locus YGR078C, strain PAC10, hits give low values
[7] = S. cerevisiae deletion strains, locus YHR030C, strain SLT2, hits give low values
[8] = S. cerevisiae deletion strains, locus YHR087W, strain rtc3, hits give low values
[9] = S. cerevisiae deletion strains, locus YJR043C, strain POL32, hits give low values
[10] = S. cerevisiae deletion strains, locus YJR075W, strain HOC1, hits give low values
[11] = S. cerevisiae deletion strains, locus YLR039C, strain RIC1, hits give low values
[12] = S. cerevisiae deletion strains, locus YLR058C, strain SHM2 (second series), hits give low values
[13] = S. cerevisiae deletion strains, locus YLR085C, strain ARP6, hits give low values
[14] = S. cerevisiae deletion strains, locus YLR262C, strain YPT6, hits give low values
[15] = S. cerevisiae deletion strains, locus YML094W, strain GIM5, hits give low values
[16] = S. cerevisiae deletion strains, locus YMR219W, strain ESC1, hits give low values
[17] = S. cerevisiae deletion strains, locus YMR263W, strain SAP30, hits give low values
[18] = S. cerevisiae deletion strains, locus YNL153C, strain GIM3, hits give low values
[19] = S. cerevisiae deletion strains, locus YNL298W, strain CLA4 (second series), hits give low values
[20] = S. cerevisiae deletion strains, locus YNL322C, strain KRE1, hits give low values
[21] = S. cerevisiae deletion strains, locus YNR030W, strain Alg12, hits give low values
[22] = S. cerevisiae deletion strains, locus YPL055C, strain LGE1, hits give low values
[23] = S. cerevisiae deletion strains, locus YPL241C, strain CIN2, hits give low values
[24] = S. cerevisiae deletion strains, locus YPR135W, strain CTF4, hits give low values
[25] = S. cerevisiae strains, strain wild type, hits give low values

Measured: normalized growth

CC(=O)/C(=C\N(C)C)Sc1ccc(Cl)cc1
inactive: S. cerevisiae deletion strains, locus YDL134C, strain PPH21, hits give low values 0.976 | [4] 0.859 | [5] 0.989 | [7] 1.02 | [11] 0.876 | [13] 1.12 | [14] 0.873 | [15] 1.07 | [19] 1.03 | [21] 1.03 | S. cerevisiae deletion strains, locus YOL006C, strain TOP1, hits give low values 1.09 | [22] 0.933 | [23] 0.937 | [24] 1.29 | [25] 0.975
active: [1] 0.883 | [2] 0.82 | S. cerevisiae deletion strains, locus YCL061C, strain MRC1, hits give low values 0.838 | [3] 0.897 | [6] 0.817 | [8] 0.832 | [9] 0.888 | [10] 0.776 | [12] 0.817 | [16] 0.86 | [17] 0.839 | [18] 0.793 | [20] 0.819

CC(=O)/C(=C\N(C)C)Sc1nnc(C(F)(F)F)n1C
inactive: [1] 1.06 | [2] 1.03 | [3] 0.968 | [4] 1.02 | [5] 1.01 | [6] 1.01 | [7] 1.06 | [8] 1.04 | S. cerevisiae deletion strains, locus YJL187C, strain SWE1, hits give low values 0.998 | [9] 1.01 | [10] 0.987 | S. cerevisiae deletion strains, locus YKL190W, strain CNB1, hits give low values 0.993 | [11] 1.05 | [12] 1 | [13] 1.16 | [14] 1.01 | [15] 1.06 | [16] 1.02 | [17] 1.01 | S. cerevisiae deletion strains, locus YNL128W, strain TEP1, hits give low values 1.01 | [18] 1.02 | [19] 1.03 | [20] 1 | [21] 1.02 | [22] 1.09 | [23] 1.1 | [24] 1.21 | [25] 1.01

Cc1c(NCN2C(=O)CCC2=O)cc2c(c1[N+](=O)[O-])C(C)(C)CC2(C)C
active: S. cerevisiae deletion strains, locus YLR113W, strain HOG1, hits give low values 0.861
inactive: S. cerevisiae deletion strains, locus YAR019C, strain CDC15, hits give low values 0.963 | S. cerevisiae deletion strains, locus YBL105C, strain PKC1, hits give low values 0.962 | S. cerevisiae deletion strains, locus YBR135W, strain CKS1, hits give low values 0.967 | S. cerevisiae deletion strains, locus YBR136W, strain MEC1, hits give low values 0.959 | S. cerevisiae deletion strains, locus YBR160W, strain CDC28, hits give low values 0.967 | S. cerevisiae deletion strains, locus YDL017W, strain CDC7, hits give low values 0.961 | S. cerevisiae deletion strains, locus YDL028C, strain MPS1, hits give low values 0.962 | [3] 0.942 | S. cerevisiae deletion strains, locus YDL108W, strain KIN28, hits give low values 0.965 | S. cerevisiae deletion strains, locus YDL132W, strain cdc53, hits give low values 0.948 | S. cerevisiae deletion strains, locus YDL214C, strain PRR2, hits give low values 0.925 | S. cerevisiae deletion strains, locus YDR052C, strain DBF4, hits give low values 0.956 | S. cerevisiae deletion strains, locus YDR054C, strain cdc34, hits give low values 0.958 | S. cerevisiae deletion strains, locus YDR226W, strain ADK1, hits give low values 0.955 | S. cerevisiae deletion strains, locus YDR477W, strain SNF1, hits give low values 0.913 | S. cerevisiae deletion strains, locus YER123W, strain YCK3, hits give low values 0.9 | S. cerevisiae deletion strains, locus YER133W, strain GLC7, hits give low values 0.879 | S. cerevisiae deletion strains, locus YFL009W, strain cdc4, hits give low values 0.957 | S. cerevisiae deletion strains, locus YFL029C, strain CAK1, hits give low values 0.95 | S. cerevisiae deletion strains, locus YFR003C, strain YPI1, hits give low values 0.961 | S. cerevisiae deletion strains, locus YFR019W, strain FAB1, hits give low values 0.952 | S. cerevisiae deletion strains, locus YFR028C, strain CDC14, hits give low values 0.956 | S. cerevisiae deletion strains, locus YGR040W, strain KSS1, hits give low values 0.912 | S. cerevisiae deletion strains, locus YGR052W, strain FMP48, hits give low values 0.933 | S. cerevisiae deletion strains, locus YGR092W, strain DBF2, hits give low values 0.931 | [7] 0.909 | S. cerevisiae deletion strains, locus YHR079C, strain IRE1, hits give low values 0.894 | S. cerevisiae deletion strains, locus YHR082C, strain KSP1, hits give low values 0.993 | S. cerevisiae deletion strains, locus YHR205W, strain SCH9, hits give low values 0.904 | S. cerevisiae deletion strains, locus YIL147C, strain SLN1, hits give low values 0.963 | S. cerevisiae deletion strains, locus YJL095W, strain BCK1, hits give low values 0.839 | S. cerevisiae deletion strains, locus YJL128C, strain PBS2, hits give low values 0.901 | S. cerevisiae deletion strains, locus YJL157C, strain FAR1, hits give low values 0.92 | S. cerevisiae deletion strains, locus YJR016C, strain ILV3, hits give low values 0.96 | S. cerevisiae deletion strains, locus YJR066W, strain TOR1 (second series), hits give low values 0.861 | S. cerevisiae deletion strains, locus YJR066W, strain TOR1, hits give low values 1.03 | S. cerevisiae deletion strains, locus YKL048C, strain ELM1, hits give low values 0.928 | S. cerevisiae deletion strains, locus YKL067W, strain YNK1, hits give low values 0.929 | S. cerevisiae deletion strains, locus YKL101W, strain HSL1, hits give low values 0.922 | S. cerevisiae deletion strains, locus YKL193C, strain SDS22, hits give low values 0.95 | S. cerevisiae deletion strains, locus YKL203C, strain TOR2, hits give low values 0.978 | S. cerevisiae deletion strains, locus YLR133W, strain CKI1, hits give low values 0.944 | S. cerevisiae deletion strains, locus YLR403W, strain SFP1, hits give low values 0.921 | S. cerevisiae deletion strains, locus YML070W, strain DAK1, hits give low values 0.911 | S. cerevisiae deletion strains, locus YMR001C, strain CDC5, hits give low values 0.956 | S. cerevisiae deletion strains, locus YMR205C, strain PFK2 (second series), hits give low values 0.927 | S. cerevisiae deletion strains, locus YMR277W, strain FCP1, hits give low values 0.96 | S. cerevisiae deletion strains, locus YNL006W, strain LST8, hits give low values 0.954 | S. cerevisiae deletion strains, locus YNL020C, strain ARK1, hits give low values 0.932 | S. cerevisiae deletion strains, locus YNL161W, strain CBK1, hits give low values 0.95 | S. cerevisiae deletion strains, locus YNL183C, strain NPR1, hits give low values 0.977 | S. cerevisiae deletion strains, locus YNL207W, strain RIO2, hits give low values 0.965 | S. cerevisiae deletion strains, locus YNL222W, strain SSU72, hits give low values 0.959 | S. cerevisiae deletion strains, locus YNL307C, strain MCK1 (second series), hits give low values 0.94 | S. cerevisiae deletion strains, locus YOL078W, strain AVO1, hits give low values 0.952 | S. cerevisiae deletion strains, locus YOL136C, strain PFK27, hits give low values 0.914 | S. cerevisiae deletion strains, locus YOR061W, strain CKA2, hits give low values 0.945 | S. cerevisiae deletion strains, locus YOR119C, strain RIO1, hits give low values 0.951 | S. cerevisiae deletion strains, locus YOR231W, strain MKK1, hits give low values 0.943 | S. cerevisiae deletion strains, locus YOR329C, strain SCD5, hits give low values 0.961 | S. cerevisiae deletion strains, locus YPL031C, strain PHO85, hits give low values 0.899 | S. cerevisiae deletion strains, locus YPL153C, strain RAD53, hits give low values 0.905 | S. cerevisiae deletion strains, locus YPL204W, strain HRR25, hits give low values 0.891 | S. cerevisiae deletion strains, locus YPL209C, strain IPL1, hits give low values 0.957 | S. cerevisiae deletion strains, locus YPL256C, strain CLN2, hits give low values 0.87 | S. cerevisiae deletion strains, locus YPR025C, strain CCL1, hits give low values 0.952 | S. cerevisiae deletion strains, locus YPR106W, strain ISR1, hits give low values 0.949 | S. cerevisiae deletion strains, locus YPR111W, strain DBF20, hits give low values 0.943 | S. cerevisiae deletion strains, strain NNK1, hits give low values 0.937 | S. cerevisiae deletion strains, strain TSCII, hits give low values 0.953
